According to PubChem BioAssay (NCI):
Where “and” joins values, the source holds several entries; their conditions need not be identical. Equal values may be shown once. This is part of a sample that, as a whole, favours compounds with a hit. Of some 79,000 tested, about 15% had one in any assay. A structure can be active in one record and inactive in another. Calls of active or inactive are those of the source. Cut-off read from the data, not from the text of the source: active = growth inhibition above about 70%; inactive = the rest.

Columns and labels:
[1] = NCI Yeast Anticancer Drug Screen. Data for the wt2 strain (AID 169);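 note: 0% = growth of vehicle-treated yeast cultures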; details: S. cerevisiae wt2 strain growth inhibition, stronger effect = higher value
Method in brief: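 Values express reduction in yeast growth under compound treatment, referenced to vehicle-treated cells.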

[2] = NCI Yeast Anticancer Drug Screen. Data for the mlh1 strain (AID 171);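 note: 0% = growth of vehicle-treated control cultures of the same strain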; details: S. cerevisiae mlh1 strain growth inhibition, stronger effect = higher value
Method in brief: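 Steps: expose the defined-mutant yeast strain to compound; expose a parallel culture to vehicle; measure growth; express compound effect as inhibition relative to the vehicle culture.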

[3] = NCI Yeast Anticancer Drug Screen. Data for the sgs1 strain (AID 173);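 note: 0% = growth of vehicle-only control cultures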; details: S. cerevisiae sgs1 mutant, stronger effect = higher value
Method in brief: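 Treat defined-mutant yeast with compound; measure growth; calculate inhibition relative to vehicle-treated cells.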

[4] = NCI Yeast Anticancer Drug Screen. Data for the mlh1 rad18 strain (AID 175); details: S. cerevisiae mlh1 rad18 strain growth inhibition, stronger effect = higher value
Method in brief: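 Test agents were incubated with a yeast strain of defined genotype (DNA damage repair defect). Inhibition of growth was derived by comparison with vehicle-exposed cultures.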

[5] = NCI Yeast Anticancer Drug Screen. Data for the rad52 strain (AID 147);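 note: 0% = growth of vehicle-treated control cultures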; details: S. cerevisiae rad52 mutant growth inhibition, stronger effect = higher value
Method in brief: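 Screen used a yeast mutant impaired in DNA repair. After compound exposure, growth was measured. Values reflect inhibition compared with vehicle-treated cells.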

[6] = NCI Yeast Anticancer Drug Screen. Data for the wt1 strain (AID 149);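 note: 0% = growth of vehicle-treated wt1 cultures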; details: S. cerevisiae wt1 strain (SPY 50644) growth inhibition, stronger effect = higher value
Method in brief: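 Measured: growth of wt1 yeast under compound versus vehicle treatment, reported as inhibition.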

[7] = NCI Yeast Anticancer Drug Screen. Data for the rad50EPP+ strain (AID 151);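 note: 0% = growth of vehicle-treated control cultures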; details: S. cerevisiae rad50 mutant strain, stronger effect = higher value
Method in brief: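 Exposing the rad50EPP+ strain to each compound, growth was compared with vehicle-only cultures to give inhibition.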

[8] = NCI Yeast Anticancer Drug Screen. Data for the mgt1 strain (AID 153); details: S. cerevisiae mgt1 mutant growth inhibition, stronger effect = higher value
Method in brief: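 Genetically defined yeast (mgt1) treated with compound; inhibition of growth expressed against vehicle-treated controls.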

[9] = NCI Yeast Anticancer Drug Screen. Data for the rad50 strain (AID 155);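 note: 0% = growth of vehicle-only cultures of the same strain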; details: S. cerevisiae rad50 strain growth inhibition, stronger effect = higher value
Method in brief: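 Growth of the mutant yeast was measured after compound exposure and referenced to vehicle-treated cultures.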

[10] = NCI Yeast Anticancer Drug Screen. Data for the mec2-1 strain (AID 157); details: S. cerevisiae mec2-1 strain, stronger effect = higher value
Method in brief: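 Readout is yeast growth inhibition, normalised to vehicle-treated controls, in the mec2-1 strain exposed to compound.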

[11] = NCI Yeast Anticancer Drug Screen. Data for the rad14 strain (AID 159);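 note: 0% = growth of vehicle-treated control cultures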; details: S. cerevisiae rad14 strain growth inhibition, stronger effect = higher value
Method in brief: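 Here, inhibition of yeast growth was measured after compound exposure, using a strain with a genetic defect in DNA damage repair and vehicle-treated cultures as the reference.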

[12] = NCI Yeast Anticancer Drug Screen. Data for the sgs1 mgt1 strain (AID 161);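 note: 0% = growth of cultures given vehicle only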; details: S. cerevisiae sgs1 mgt1 strain, stronger effect = higher value
Method in brief: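 Compounds are added to genetically altered yeast, and growth is compared with cultures given vehicle alone to give percent inhibition.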

[13] = NCI Yeast Anticancer Drug Screen. Data for the CLN2oe strain (AID 163);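 note: 0% = growth of vehicle-only control cultures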; details: S. cerevisiae CLN2oe strain, stronger effect = higher value
Method in brief: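 Values reflect how much compound exposure reduced yeast growth, referenced to vehicle-exposed cells. Assay organism is a strain with a defined genetic change affecting cell-cycle control.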

[14] = NCI Yeast Anticancer Drug Screen. Data for the cln2 rad14 strain (AID 165);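 note: 0% = growth equal to vehicle treated cultures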; details: S. cerevisiae cln2 rad14 strain, stronger effect = higher value
Method in brief: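 Relative to vehicle controls, growth inhibition of compound-treated cln2 rad14 yeast was recorded.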

[15] = NCI Yeast Anticancer Drug Screen. Data for the bub3 strain (AID 167); details: S. cerevisiae bub3 mutant strain, stronger effect = higher value
Method in brief: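 Whole-cell yeast assay. The mutant strain was incubated with compounds, and growth inhibition was determined by comparison with vehicle-treated cells.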

[16] = NCI Yeast Anticancer Drug Screen. Data for the rad18 strain (AID 177); details: S. cerevisiae rad18 mutant growth inhibition, stronger effect = higher value
Method in brief: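 A genetically defined yeast mutant impaired in DNA damage repair was treated with test compounds, then its growth was measured against cultures receiving vehicle alone.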

[17] = at 5.0 µM (retest, dose inferred, filed as 0.5)
[18] = at 50.0 µM (retest, dose inferred, filed as 5.0)

Measured: growth inhibition

Cc1cc(C)c(NC(=S)NC(=O)c2ccccc2)cc1C
inactive: [1]; at 1.2 µM -43% | [1]; at 3.7 µM -49% | [1]; at 11.0 µM -43% | [1]; at 33.0 µM -4% | [1]; at 100.0 µM 22% | [2]; at 1.2 µM -34% | [2]; at 3.7 µM -20% | [2]; at 11.0 µM -7% | [2]; at 33.0 µM 34% | [2]; at 100.0 µM 32% | [3]; at 1.2 µM -62% | [3]; at 3.7 µM -54% | [3]; at 11.0 µM -45% | [3]; at 33.0 µM -3% | [3]; at 100.0 µM -1% | [4]; [17] -37% | [4]; [18] -12% | [4]; at 50.0 µM 8.65%

CS(=O)(=O)OCCN(CCOS(C)(=O)=O)c1ccc(C=Nc2ccc(-c3csc(COc4ccccc4)n3)cc2)cc1
-80% (inactive) and 96% (active): [14]; [18]
inactive: [5]; at 1.2 µM 15% | [5]; at 3.7 µM 29% | [6]; at 1.2 µM -30% | [6]; at 3.7 µM -33% | [6]; at 11.0 µM -8% | [7]; at 1.2 µM -2% | [7]; at 3.7 µM -11% | [7]; at 11.0 µM 49% | [8]; at 1.2 µM -22% | [8]; at 3.7 µM -16% | [8]; at 11.0 µM 23% | [9]; at 1.2 µM -29% | [9]; at 3.7 µM -5% | [9]; [17] 44% and 40% | [9]; at 11.0 µM 63% | [10]; at 1.2 µM -46% | [10]; at 3.7 µM -18% | [10]; [17] 33% and 34% | [10]; at 11.0 µM 41% | [11]; at 1.2 µM -25% | [11]; at 3.7 µM 14% | [11]; at 11.0 µM 59% | [12]; [17] -12% and 26% | [13]; at 1.2 µM 1% | [13]; at 3.7 µM 4% | [13]; at 11.0 µM 45% | [14]; [17] -2% and 25% | [15]; at 1.2 µM -36% | [15]; at 3.7 µM -16% | [15]; [17] -4% and 19% | [15]; at 11.0 µM 47% | [1]; at 1.2 µM -4% | [1]; at 3.7 µM 11% | [1]; at 11.0 µM 54% | [2]; at 1.2 µM -24% | [2]; at 3.7 µM -17% | [2]; at 11.0 µM 42% | [3]; at 1.2 µM 11% | [3]; at 3.7 µM 14% | [3]; at 11.0 µM 64% | [16]; at 1.2 µM 15% | [16]; at 3.7 µM 61%
active: [5]; at 11.0 µM 76% | [5]; at 33.0 µM 96% | [5]; at 100.0 µM 93% | [6]; at 33.0 µM 90% | [6]; at 100.0 µM 91% | [7]; at 33.0 µM 94% | [7]; at 100.0 µM 93% | [8]; at 33.0 µM 90% | [8]; at 100.0 µM 91% | [9]; at 33.0 µM 93% | [9]; [18] 95% and 96% | [9]; at 50.0 µM 97% | [9]; at 100.0 µM 91% | [10]; at 33.0 µM 93% | [10]; [18] 96% | [10]; at 50.0 µM 98.2% | [10]; at 100.0 µM 91% | [11]; at 33.0 µM 95% | [11]; at 100.0 µM 94% | [12]; at 50.0 µM 84.8% and 97.7% | [13]; at 33.0 µM 93% | [13]; at 100.0 µM 90% | [14]; at 50.0 µM 85.3% and 95.8% | [15]; at 33.0 µM 91% | [15]; at 50.0 µM 84.5% and 96.2% | [15]; at 100.0 µM 88% | [1]; at 33.0 µM 92% | [1]; at 100.0 µM 91% | [2]; at 33.0 µM 94% | [2]; at 100.0 µM 92% | [3]; at 33.0 µM 93% | [3]; at 100.0 µM 92% | [4]; [18] 95% and 97% | [4]; at 50.0 µM 97.2% | [16]; at 11.0 µM 84% | [16]; at 33.0 µM 95% | [16]; at 100.0 µM 91%
-73% (inactive) and 96% (active): [15]; [18]
81% (active) and 65% (inactive): [4]; [17]
-64% (inactive) and 98% (active): [12]; [18]

O=c1ccc(=O)n(-c2ccccc2)[nH]1
85% (active) and -26.4% (inactive): [10]; at 50.0 µM
79.4% (active) and -20.1% (inactive): [4]; at 50.0 µM
inactive: [5]; at 1.2 µM -29% | [5]; at 3.7 µM -11% | [5]; at 11.0 µM 17% | [6]; at 1.2 µM -16% | [6]; at 3.7 µM -10% | [6]; at 11.0 µM 29% | [7]; at 1.2 µM -24% | [7]; at 3.7 µM -5% | [7]; at 11.0 µM 38% | [8]; at 1.2 µM 0% | [8]; at 3.7 µM 19% | [8]; at 11.0 µM 35% | [9]; at 1.2 µM -14% | [9]; at 3.7 µM -3% | [9]; [17] 25% | [9]; at 11.0 µM 28% | [10]; at 1.2 µM -23% | [10]; at 3.7 µM -24% | [10]; [17] -17% | [10]; at 11.0 µM 2% | [11]; at 1.2 µM -12% | [11]; at 3.7 µM -9% | [11]; at 11.0 µM 4% | [11]; at 33.0 µM 60% | [12]; [17] 1% | [13]; at 1.2 µM 7% | [13]; at 3.7 µM 20% | [13]; at 11.0 µM 29% | [14]; [17] 18% | [14]; at 50.0 µM 58.5% and -14.5% | [15]; at 1.2 µM -13% | [15]; at 3.7 µM -23% | [15]; [17] 41% | [15]; at 11.0 µM 2% | [1]; at 1.2 µM -15% | [1]; at 3.7 µM -10% | [1]; at 11.0 µM 1% | [1]; at 33.0 µM 66% | [2]; at 1.2 µM -2% | [2]; at 3.7 µM -4% | [2]; at 11.0 µM 30% | [3]; at 1.2 µM 15% | [3]; at 3.7 µM 27% | [3]; at 11.0 µM 58% | [4]; [17] 38% | [16]; at 1.2 µM -20% | [16]; at 3.7 µM 3% | [16]; at 11.0 µM 47%
91.3% (active) and -13.6% (inactive): [12]; at 50.0 µM
85.3% (active) and -33% (inactive): [9]; at 50.0 µM
86.2% (active) and -25.4% (inactive): [15]; at 50.0 µM
active: [5]; at 33.0 µM 79% | [5]; at 100.0 µM 97% | [6]; at 33.0 µM 71% | [6]; at 100.0 µM 95% | [7]; at 33.0 µM 75% | [7]; at 100.0 µM 87% | [8]; at 33.0 µM 70% | [8]; at 100.0 µM 97% | [9]; at 33.0 µM 82% | [9]; [18] 90% | [9]; at 100.0 µM 95% | [10]; at 33.0 µM 78% | [10]; [18] 95% | [10]; at 100.0 µM 98% | [11]; at 100.0 µM 96% | [12]; [18] 84% | [13]; at 33.0 µM 71% | [13]; at 100.0 µM 97% | [14]; [18] 79% | [15]; at 33.0 µM 83% | [15]; [18] 97% | [15]; at 100.0 µM 98% | [1]; at 100.0 µM 93% | [2]; at 33.0 µM 87% | [2]; at 100.0 µM 99% | [3]; at 33.0 µM 89% | [3]; at 100.0 µM 98% | [4]; [18] 95% | [16]; at 33.0 µM 84% | [16]; at 100.0 µM 94%
